Over roughly 68,000 sequences, “fluorescence intensity (a.u.)” has its median near 9,100; the highest 2% begin near 16,000. The entries come from a sample that favours the highest values as a whole.

This passage reports binding signal results from PMC7819943, “Rice protein-binding microarrays: a tool to detect cis-acting elements near promoter regions in rice”.

The target of this assay is OsWRKY34 (Oryza sativa, UniProt Q0JBA9 1-250). In words: protein-binding microarray (RPBM); PBS, 2% BSA, 51.3 ng/ul salmon testes DNA, 50 uM zinc acetate, 200 nM TF, 25 C, 1 h; high values mean tight binding. As to conditions: protein: recombinant; tags: N-terminal polyhistidine and DsRed monomer fusion (pET32a); label: CyDye5-dUTP incorporated in the synthesized complementary strand; 3' TTTTT single-stranded linker to array surface; dsDNA, one strand shown. An outline of the steps: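 The binding signal is fluorescence intensity per feature, in arbitrary units, read on an Axon 4000B scanner. Polyhistidine- and DsRed-tagged transcription factors (N-terminal fusions) from E. coli BL21-CodonPlus were purified on Ni–NTA and applied at 200 nM for 1 h at 25 °C to a double-stranded, BSA-blocked custom Agilent array in buffer with 50 µM zinc acetate.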
OsWRKY34, sequence (Q0JBA9 entry or part of it): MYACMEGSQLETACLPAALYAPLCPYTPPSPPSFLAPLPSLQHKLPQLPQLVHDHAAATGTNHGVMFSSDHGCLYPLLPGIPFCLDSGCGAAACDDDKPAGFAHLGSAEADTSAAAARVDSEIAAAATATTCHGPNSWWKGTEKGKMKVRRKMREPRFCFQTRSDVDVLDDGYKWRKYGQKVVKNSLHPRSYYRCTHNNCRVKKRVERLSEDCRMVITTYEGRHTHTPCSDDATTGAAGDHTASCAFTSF
In the case of “GACGTATCATAGTCTCTGTTTAGATTTCTAGTACTATGATCGGAGTCACCTAGTGCAG”, the binding signal was 9340 fluorescence intensity (a.u.).

In the case of “ATCCTGCGATTCCACCATATCCAATCCTCGTATCTTGGGTCGGAGTCACCTAGTGCAG”, the binding signal is 8310 fluorescence intensity (a.u.).

For the sequence “GGCATTTGGGTGTTATGCATGCCGGCCGGCCCGTACGTACCGGAGTCACCTAGTGCAG”, the binding signal is 11700 fluorescence intensity (a.u.).

With “TGTCGGTGTCGGTGGGCGGGGATTCGCGGTAGTGGTGGAACGGAGTCACCTAGTGCAG”, the binding signal is 19700 fluorescence intensity (a.u.).

On to “GTGGCTTGAAAGGTCTGTGTGTTCTTGTTTGGGATTGAGGCGGAGTCACCTAGTGCAG”, for which the binding signal is 8440 fluorescence intensity (a.u.).

On to “CGGCCCAAGCTTCATTGACAAATTGTCTTGAATTTGTACACGGAGTCACCTAGTGCAG”, for which the binding signal is 8510 fluorescence intensity (a.u.).

For “CGAGAGATCGTTGCCCTCCGTATCCACTACTACTACACTCCGGAGTCACCTAGTGCAG”, the binding signal is 8310 fluorescence intensity (a.u.).

Take “CCTTGTTTGCTCGGTTTTTGTAAGTTGAGGGACGGGTCATCGGAGTCACCTAGTGCAG”: the binding signal was 18700 fluorescence intensity (a.u.).

With “CACACCTCGCCGCTCTTCCCGGCCTCCACCCGCCGCCCTTCGGAGTCACCTAGTGCAG”, the binding signal is 8510 fluorescence intensity (a.u.).

Turning to “TAGCATGACCTTTCACCCATACATATGAGCTACTTCTCTTCGGAGTCACCTAGTGCAG”, the binding signal was 9280 fluorescence intensity (a.u.).

As to “ATCACTCTTCTTGGTCGTTCTTGCCATTCTTGTACCGCGACGGAGTCACCTAGTGCAG”, the binding signal was 18200 fluorescence intensity (a.u.).

For “AGGGAGCCTATTTTAATGTATGACACCGTTGACTTTTTTGCGGAGTCACCTAGTGCAG”, the binding signal is 19200 fluorescence intensity (a.u.).

With “GTCTCCGCGCGCGCTCTCTCTTTCGTTCACTCTCGCTTTCCGGAGTCACCTAGTGCAG”, the binding signal is 14500 fluorescence intensity (a.u.).

With “GGGAGGAGGAGGAGGAGAAGGGCGGCGGGAGGAGGGGCGACGGAGTCACCTAGTGCAG”, the binding signal is 14000 fluorescence intensity (a.u.).

For the sequence “ATCTCCCGCGGTTTCGATTTGGGTTTATTTGGGCGGTGGGCGGAGTCACCTAGTGCAG”, the binding signal is 18800 fluorescence intensity (a.u.).

For “TAGTATTTTTTTCCTTGGTTTTGTTTCTATCTCCTCTGACCGGAGTCACCTAGTGCAG”, the binding signal is 9480 fluorescence intensity (a.u.).

Consider “CGCTGTTTTTTTTTTATTTTGACGGGTAGTAGAGGCCGCGCGGAGTCACCTAGTGCAG”, for which the binding signal was 9990 fluorescence intensity (a.u.).

With “TACATCCGTTTCCGTTTCGTTCTGTTCTGTTCTGTTGTTTCGGAGTCACCTAGTGCAG”, the binding signal was 29200 fluorescence intensity (a.u.).

Regarding “TCCGGAGTCTGCACCCATCTTCCCCACGTGCGCGCCCATCCGGAGTCACCTAGTGCAG”, the binding signal is 8980 fluorescence intensity (a.u.).

With “CATTCTTGTCTGTAGCTTATTTGTTCGTGTTCATTAGTTTCGGAGTCACCTAGTGCAG”, the binding signal is 13500 fluorescence intensity (a.u.).

As to “TGTCTCTCTTTGACATCTTGTTTCCCATAACCTAAAGATACGGAGTCACCTAGTGCAG”, the binding signal is 8260 fluorescence intensity (a.u.).

With “GGCGGCGCGGGTTTAGCGGGATGGGGAGGCGGCGAGTGGCCGGAGTCACCTAGTGCAG”, the binding signal is 8140 fluorescence intensity (a.u.).

Consider “ATTTTGCCCCTTGTTGATCACCACAGAAGAACATGTGCTACGGAGTCACCTAGTGCAG”, for which the binding signal was 9790 fluorescence intensity (a.u.).

Turning to “TCACACGTTTCATTGACGTTTCCTAGCATCCGACCTCTCTCGGAGTCACCTAGTGCAG”, the binding signal was 9620 fluorescence intensity (a.u.).

Take “TTTCTGGGATATTCCATCTCATTACAGCACTCATTCTTTACGGAGTCACCTAGTGCAG”: the binding signal was 9350 fluorescence intensity (a.u.).

For “ATCATCCATATCCAGCTATACTATACTACTCGATCCCTTCCGGAGTCACCTAGTGCAG”, the binding signal was 10200 fluorescence intensity (a.u.).

As to “AAACCAACCCCACCCAACCCACGCGAGAACCGTGGACCACCGGAGTCACCTAGTGCAG”, the binding signal is 9500 fluorescence intensity (a.u.).

For the sequence “GTCGGGGAGGTCGGGGTCAGGGAGGTCGGGGCCGGTGATGCGGAGTCACCTAGTGCAG”, the binding signal was 18900 fluorescence intensity (a.u.).

Turning to “GGGTCTAACTCTAAGAGTATTGGGTACCCCTTATCGTTAACGGAGTCACCTAGTGCAG”, the binding signal is 8360 fluorescence intensity (a.u.).

On to “GGTTTCCGTGGTGGGCCGGTTTGGGCTTTTCTTTTTTACACGGAGTCACCTAGTGCAG”, for which the binding signal was 18500 fluorescence intensity (a.u.).

Regarding “GATCGCTCCATAAACATGCAATATATCAATTTTAACTTTTCGGAGTCACCTAGTGCAG”, the binding signal is 8900 fluorescence intensity (a.u.).

For “ATATTTGACACCGTTGACTTTTTAGCACATGTTTGACTGTCGGAGTCACCTAGTGCAG”, the binding signal was 33000 fluorescence intensity (a.u.).

For “TTTTTTGGTTGTTGATATGATGTTCTTTTTTCCTCATTCTCGGAGTCACCTAGTGCAG”, the binding signal is 8990 fluorescence intensity (a.u.).

In the case of “ACGGCATTTTTCGCCCCTTTTGTCACTGAAACACTTCACCCGGAGTCACCTAGTGCAG”, the binding signal is 8860 fluorescence intensity (a.u.).

“TTTTTTTAAAATTTGCATGTTTTTTGGTCGTGTAAAATTTCGGAGTCACCTAGTGCAG”: the binding signal was 8290 fluorescence intensity (a.u.).

As for “CATCCCAATTTTCTGGCCACACTTGCATCCCTCTGCCGCCCGGAGTCACCTAGTGCAG”, the binding signal is 10800 fluorescence intensity (a.u.).

For “TCCTCTCTGTCTTCTGTCTTCTCTTCTTCTTCCTCACCAACGGAGTCACCTAGTGCAG”, the binding signal was 11600 fluorescence intensity (a.u.).

With “TCGCTTTTTACTTTTTATTTTTTTACACATCCGACTCAAACGGAGTCACCTAGTGCAG”, the binding signal was 8260 fluorescence intensity (a.u.).

In the case of “TGGCATTTTTTTTTTTGGAATTGAGCACTTGTTAATGTCACGGAGTCACCTAGTGCAG”, the binding signal was 8110 fluorescence intensity (a.u.).

Take “CCGAATCCGGCCACCCCGCCGCCTCCACGCGCATCACCGCCGGAGTCACCTAGTGCAG”: the binding signal is 11100 fluorescence intensity (a.u.).

Take “GTAATTAACCAGAATTCAGGTTTTGTCAGTGCCACCATCACGGAGTCACCTAGTGCAG”: the binding signal is 9850 fluorescence intensity (a.u.).

On to “TTTTAGCACATGTTGACCGTTCGTCTTATTCAAAAAATTTCGGAGTCACCTAGTGCAG”, for which the binding signal is 9160 fluorescence intensity (a.u.).
